Assay results reported in PubChem BioAssay (NCATS).
Records with an inconclusive call do not appear. Unmarked numbers belong to inactive results. The source made the active and inactive calls. Calls come from the whole dose curve; as a rule, active = well fitted inhibition curve with a large enough effect; inconclusive = small, poorly fitted or top-dose-only effect; inactive = flat fitted curve, though single readings scatter.
% is set by controls: 0 for no effect and ±100 for the full control effect; potency is the fitted concentration of half-maximal effect.

Each compound was assayed against Ubiquitin carboxyl-terminal hydrolase 1 (Homo sapiens) (UniProt O94782) (assay: Inhibitors of USP1/UAF1: Pilot qHTS (AID 504865; note: nearly all actives have a fitted effect of over 35% in size;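 for activity change, negative = inhibition: rhodamine fluorescence freed from ubiquitin-rhodamine substrate followed over time; top concentration of the series differs between compounds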)). Conditions: purified USP1/UAF1, Ub-rhodamine cleavage fluorescence; series mostly up to 114 µM; activity change, negative = inhibition: at the top concentration.
Chain of Ubiquitin carboxyl-terminal hydrolase 1 (Homo sapiens) (O94782 whole entry, looked up): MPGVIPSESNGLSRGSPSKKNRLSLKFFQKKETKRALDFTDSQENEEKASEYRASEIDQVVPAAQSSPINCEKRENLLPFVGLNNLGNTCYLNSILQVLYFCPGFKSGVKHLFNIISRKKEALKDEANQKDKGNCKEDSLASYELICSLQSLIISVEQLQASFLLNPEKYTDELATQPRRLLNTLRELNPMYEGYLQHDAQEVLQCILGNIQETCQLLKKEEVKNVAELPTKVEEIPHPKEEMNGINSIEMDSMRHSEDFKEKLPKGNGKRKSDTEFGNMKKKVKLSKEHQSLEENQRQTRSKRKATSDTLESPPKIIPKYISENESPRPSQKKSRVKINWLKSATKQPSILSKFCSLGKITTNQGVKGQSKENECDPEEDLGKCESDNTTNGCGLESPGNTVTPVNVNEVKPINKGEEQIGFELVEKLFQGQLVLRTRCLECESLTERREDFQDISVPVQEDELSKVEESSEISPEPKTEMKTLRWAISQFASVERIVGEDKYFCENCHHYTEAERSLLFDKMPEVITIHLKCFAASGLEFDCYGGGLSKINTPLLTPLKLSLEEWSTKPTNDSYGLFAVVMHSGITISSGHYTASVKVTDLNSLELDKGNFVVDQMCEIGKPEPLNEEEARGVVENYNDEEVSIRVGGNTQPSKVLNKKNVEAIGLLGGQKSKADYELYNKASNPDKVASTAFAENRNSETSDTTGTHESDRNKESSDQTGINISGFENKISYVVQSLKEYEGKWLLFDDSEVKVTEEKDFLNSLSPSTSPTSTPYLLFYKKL
Summary of the method: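 USP1/UAF1 complex (1nM) preincubated with compound 15 min at room temperature, then Ub-Rho substrate (150nM final) added. Fluorescence read kinetically at 480/540 nm, 6 reads every 60 seconds. Buffer: 50mM HEPES pH 7.8, 0.5mM EDTA, 0.1 mg/ml BSA, 1mM TCEP, 0.01% Tween-20.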
In the case of `O=C(Nc1ccc([N+](=O)[O-])cc1)Nc1ccc([N+](=O)[O-])cc1`, the “activity change, negative = inhibition” value is reported as -8.84%.
With `N=C(N)N1CCc2ccccc2C1` the “activity change, negative = inhibition” value was -14.7% [at 54.9 µM].
For `CC(=O)Nc1ccc(CC(=O)O)cc1`, the “activity change, negative = inhibition” value was -0.304%.
With `C#C[C@]1(O)CC[C@H]2[C@@H]3CCC4=Cc5oncc5C[C@]4(C)[C@H]3CC[C@@]21C` the “activity change, negative = inhibition” value was -8.22%.
With `CC(C)=CCOc1ccc(/C=C/C(=O)c2ccc(OCC=C(C)C)cc2OCC(=O)O)cc1` the Potency was 79.4 µM (active).
For `O=C(O)CCc1nc2ccccc2[nH]1`, the “activity change, negative = inhibition” value was -6.28%.
In the case of `COc1cc([C@H]2Oc3cc([C@H]4Oc5cc(O)cc(O)c5C(=O)[C@@H]4O)ccc3O[C@@H]2CO)ccc1O`, the “activity change, negative = inhibition” value is reported as -11.7%.
In the case of `Nc1ccc(C(=O)NCC(=O)O)cc1`, the “activity change, negative = inhibition” value is reported as -1.29% [at 54.9 µM].
With `CC(C)NCC(O)c1ccc2ccccc2c1` (stereo unspecified) the Potency was “inactive”.
With `Cc1ccccc1OCC(O)CO` (stereo unspecified) the “activity change, negative = inhibition” value was -10.1%.
`CC(C)Cc1ccc(CC(=O)O)cc1` was tested, and the “activity change, negative = inhibition” value was -4.45%.
In the case of `O=C(c1ccc(F)cc1)C1CCN(CCn2c(=S)[nH]c3ccccc3c2=O)CC1`, the “activity change, negative = inhibition” value is reported as -7.38%.
For `Cc1cccc(C)c1NC(=O)CN1CCCCCC1`, the “activity change, negative = inhibition” value was -8.59%.
`CN(C)CCC[C@@]1(c2ccc(F)cc2)OCc2cc(C#N)ccc21` was tested, and the “activity change, negative = inhibition” value was -6.71%.
In the case of `CCCCNc1ccc(C(=O)OCCOCCOCCOCCOCCOCCOCCOCCOCCOC)cc1`, the “activity change, negative = inhibition” value is reported as 12.4% [at 54.9 µM].
With `CCN(CC)CCNC(=O)COc1ccc(OC)cc1` the Potency was “inactive”.
With `Cc1ccc(S(=O)(=O)NC(=O)NC2CCCC2)cc1` the “activity change, negative = inhibition” value was -3.7%.
`CO[C@]12C[C@@H](COC(=O)c3cncc(Br)c3)CN(C)[C@@H]1Cc1cn(C)c3cccc2c13` was tested, and the “activity change, negative = inhibition” value was -1.76%.
`CC(C)(Cc1c[nH]c2ccccc12)NCC(O)COc1ccccc1C#N` (stereo unspecified) was tested, and the “activity change, negative = inhibition” value was -9.2%.
With `Clc1cccc(C(c2ccc3nc[nH]c3c2)n2ccnc2)c1` (stereo unspecified) the “activity change, negative = inhibition” value was -12.1%.
`COc1ccc(CCN(C)CCCN2CCc3cc(OC)c(OC)cc3CC2=O)cc1OC` was tested, and the “activity change, negative = inhibition” value was 0.202%.
For `CC(=O)NC(=O)c1ccccc1O`, the “activity change, negative = inhibition” value was -6.47%.
In the case of `Cc1cc(CC(=O)O)c(C)n1-c1ccc(Cl)cc1`, the “activity change, negative = inhibition” value is reported as -12.3%.
`O=C(Oc1cccc2cccnc12)c1ccccc1` was tested, and the “activity change, negative = inhibition” value was -5.6%.
`CCN1/C(=C/C=C/c2sc3ccccc3[n+]2CC)Sc2ccccc21` was tested, and the Potency was 44.7 µM (active).
`Cl/C(=C\n1cncn1)c1ccc(Cl)cc1Cl` was tested, and the “activity change, negative = inhibition” value was -8.15%.
In the case of `CCCCCCCCCCCCCC[N+](C)(C)Cc1ccccc1`, the Potency is reported as 28.2 µM (active).
`COc1cc(C(=S)N2CCOCC2)ccc1O` was tested, and the “activity change, negative = inhibition” value was -7.7%.
`OC1C(O)C(O)C(O)C(O)C1O` (stereo unspecified) was tested, and the “activity change, negative = inhibition” value was -2.83%.
For `COc1cc(C(=O)N2CCCCCCC2)cc(OC)c1OC`, the “activity change, negative = inhibition” value was -7.34%.
For `CC(C)[N+](C)(C)CC(O)COc1cccc2ccccc12` (stereo unspecified), the “activity change, negative = inhibition” value was -9.14%.
For `COc1ccccc1N1CCN(CCCCNC(=O)c2ccc(-c3ccc(C(C)=O)cc3)cc2)CC1`, the Potency was “inactive”.
In the case of `NS(=O)(=O)c1ccc(Cl)c(S(N)(=O)=O)c1`, the “activity change, negative = inhibition” value is reported as 3.52%.
In the case of `CC(=O)O[C@H]1C[C@@H]2CC[C@@H]3[C@H](CC[C@@]4(C)[C@H]3C[C@H]([N+]3(C)CCCCC3)[C@@H]4OC(C)=O)[C@@]2(C)C[C@@H]1N1CCCCC1`, the “activity change, negative = inhibition” value is reported as -4.27%.
In the case of `CN1CCN(c2c(F)cc3c(=O)c(C(=O)O)cn4c3c2SCC4)CC1`, the “activity change, negative = inhibition” value is reported as -6.84%.
In the case of `O=C(O)c1ccc(S(=O)(=O)N(Cl)Cl)cc1`, the “activity change, negative = inhibition” value is reported as -1.31%.
